Laboratory results reported in PubChem BioAssay AID493248 (Broad Institute, 2011).
The campaign covered roughly 2,300 compounds. About 1,400 (61%) were called active. Another 7% or so got no clear call; they are omitted. No rule for the calls is given here. The set was probably picked from earlier hits. The list is a sample of the results. Entries with a potency or affinity are not part of this list.

Molecular target: FAD-linked sulfhydryl oxidase ALR (Homo sapiens) (UniProt P55789)
Test: ALR-catalysed DTT oxidation blockers – biochemical, H2O2 detection, luminescence, cherry-pick, dose response (AID 493248)
Conditions: purified ALR, H2O2 HRP-luminol luminescence; at 10 µM (top of the series)

Sequence of FAD-linked sulfhydryl oxidase ALR (Homo sapiens) (P55789 whole entry, looked up): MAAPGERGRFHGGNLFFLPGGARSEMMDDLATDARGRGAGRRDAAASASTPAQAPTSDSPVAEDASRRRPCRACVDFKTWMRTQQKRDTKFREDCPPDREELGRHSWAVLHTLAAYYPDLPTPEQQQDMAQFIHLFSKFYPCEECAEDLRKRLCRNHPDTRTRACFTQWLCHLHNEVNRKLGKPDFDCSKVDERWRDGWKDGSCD

Question: How did the activity change, negative = inhibition turn out when Cc1nc(C)c(-c2csc(Nc3cccnc3)n2)s1 was run?
Answer: -15.7%

Question: With Cc1nc(C)c(-c2csc(Nc3ccc(O)cc3C)n2)s1 as the compound, how does the activity change, negative = inhibition read?
Answer: -3.91%

Question: How did the activity change, negative = inhibition turn out when COc1cc(N)c(Cc2nccc3cc(OC)c(OC)cc23)cc1OC was run?
Answer: 5.91%

Question: For COc1cc(Sc2ccc(C)cc2)c(OC)cc1N, which activity change, negative = inhibition is on record?
Answer: -74.8%

Question: Which activity change, negative = inhibition does the source give for CC(/C=N/n1c(-c2ccc(C)cc2)n[nH]c1=S)=C\c1ccco1 here?
Answer: -40.8%

Question: With Cc1cccc(/C=N/Nc2nncc3ccccc23)c1 as the compound, how does the activity change, negative = inhibition read?
Answer: -4.32%

Question: CN1C(=O)CC(NNC(=O)c2ccc(Cl)cc2)C1=O (stereo not drawn) was tested. Which activity change, negative = inhibition did it give?
Answer: -47.1%

Question: Which activity change, negative = inhibition does the source give for O=C(N/N=C1/CCSC1)c1cc(Br)ccc1O here?
Answer: -17.6%

Question: For COc1ccc(NCCc2ccccn2)cc1, which activity change, negative = inhibition is on record?
Answer: 86.3%

Question: COc1ccc(Nc2ccccc2N)cc1 was tested. Which activity change, negative = inhibition did it give?
Answer: 221%

Question: How did the activity change, negative = inhibition turn out when O=c1[nH]nc(CNc2ccc(O)cc2)c2ccccc12 was run?
Answer: -103%

Question: With S=c1[nH]cc(-c2ccccc2)n1-c1ccccc1Cl as the compound, how does the activity change, negative = inhibition read?
Answer: -24.1%

Question: For Nc1ccccc1C(=O)NNc1c2ccccc2nc2ccccc12, which activity change, negative = inhibition is on record?
Answer: -69.6%

Question: With C/C(=N\NC(=O)c1ccccc1O)C1C(=O)c2ccccc2C1=O as the compound, how does the activity change, negative = inhibition read?
Answer: -23.9%

Question: Which activity change, negative = inhibition does the source give for CC(=O)Nc1ccc(NCN2C(=O)C3C4CCC(C4)C3C2=O)cc1 (stereo not drawn) here?
Answer: -86.6%

Question: CCc1cc2c3c(c1)C(C)CC(C)(C)N3C(=O)/C2=C1\SC(=O)NC1=O (stereo not drawn) was tested. Which activity change, negative = inhibition did it give?
Answer: -7.31%

Question: Which activity change, negative = inhibition does the source give for C/C(=N\Nc1ccccn1)c1cccs1 here?
Answer: -11.5%

Question: For COc1ccc2c(c1)N(C)/C(=C/c1cccc[n+]1C)S2, which activity change, negative = inhibition is on record?
Answer: -53.1%

Question: With CCC(=O)Nc1cccc(-c2cnc3ccccc3n2)c1 as the compound, how does the activity change, negative = inhibition read?
Answer: 3.89%

Question: CN1CCN(c2ccc(NC(=O)c3ccc(Cl)cc3)cn2)CC1 was tested. Which activity change, negative = inhibition did it give?
Answer: -19.7%

Question: For COc1cc(OC)cc(C(=O)N2CCC(N3CCN(c4ccccc4)CC3)CC2)c1, which activity change, negative = inhibition is on record?
Answer: -61.4%

Question: Which activity change, negative = inhibition does the source give for CC(=O)NN1C(=O)/C(=C\c2ccc(O)cc2)SC1=S here?
Answer: -79.9%

Question: For O=C(C1CC1)N1CCN=C1SCc1ccc(Cl)cc1, which activity change, negative = inhibition is on record?
Answer: -64.3%

Question: O=C1c2ccccc2CSc2c(O)cccc21 was tested. Which activity change, negative = inhibition did it give?
Answer: -28.4%

Question: For O=C(C1CC1)N1CCN=C1SCc1ccc(F)cc1, which activity change, negative = inhibition is on record?
Answer: -51.5%

Question: How did the activity change, negative = inhibition turn out when CC(=O)Nc1ccc(S(=O)(=O)NNc2ccc([N+](=O)[O-])cc2)cc1 was run?
Answer: -103%

Question: For CN(C)/C=N/c1sc2c(c1C#N)CCC2, which activity change, negative = inhibition is on record?
Answer: 25.9%

Question: COC(=O)c1ccc(NC(=O)c2ccc(C)cc2)o1 was tested. Which activity change, negative = inhibition did it give?
Answer: -4.94%

Question: CN(C)c1ccc(/C=N/NC(=O)c2cccc(N3CCCC3=O)c2)cc1 was tested. Which activity change, negative = inhibition did it give?
Answer: -16.6%

Question: CC(=O)Nc1cccc(N2CCCC2=O)c1 was tested. Which activity change, negative = inhibition did it give?
Answer: -18.2%

Question: How did the activity change, negative = inhibition turn out when CCc1c(C)sc(NC(=O)c2cc(C)no2)c1C#N was run?
Answer: -63.3%

Question: Which activity change, negative = inhibition does the source give for COC(=O)c1ccc2[nH]c3c(c2c1)CC(C)CC3 (stereo not drawn) here?
Answer: -6.7%

Question: With Cc1nc2ccc(S(=O)(=O)N(C)CC(=O)NCc3ccc(N(C)C)cc3)cc2s1 as the compound, how does the activity change, negative = inhibition read?
Answer: -41.2%

Question: With CCN1C(=O)c2ccc(C(=O)Nc3ccc(O)cc3C)cc2C1=O as the compound, how does the activity change, negative = inhibition read?
Answer: -50.1%

Question: How did the activity change, negative = inhibition turn out when CCN(Cc1nc2ccccc2n1C)c1ccccc1 was run?
Answer: -11.5%

Question: With CCn1c(CN(C)c2ccccc2)nc2ccccc21 as the compound, how does the activity change, negative = inhibition read?
Answer: -7.07%

Question: With CCn1c(-c2ccc(N)cc2)nc2ccccc21 as the compound, how does the activity change, negative = inhibition read?
Answer: -17.3%

Question: Which activity change, negative = inhibition does the source give for CN(Cc1nc2ccccc2n1C)c1ccccc1 here?
Answer: -32.4%
